Compounds without any hit were thinned out: in the full panel of roughly 79,000, 15% have a hit. The source made the active and inactive calls. Cut-off read from the data, not from the text of the source: active = growth inhibition above about 70%; inactive = the rest.
Experiments:
[1] = NCI Yeast Anticancer Drug Screen. Data for the rad52 strain (AID 147);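 note: 0% = growth of vehicle-treated control cultures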; details: S. cerevisiae rad52 mutant growth inhibition, active compounds read high
How it was run: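 Yeast strain carrying a DNA damage repair alteration was exposed to test compounds. Growth inhibition was measured relative to vehicle-treated controls.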

[2] = NCI Yeast Anticancer Drug Screen. Data for the wt1 strain (AID 149);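 note: 0% = growth of vehicle-treated wt1 cultures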; details: S. cerevisiae wt1 strain (SPY 50644) growth inhibition, active compounds read high
How it was run: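 The wt1 strain was treated with compounds, and growth was compared with vehicle-treated cultures to give inhibition.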

[3] = NCI Yeast Anticancer Drug Screen. Data for the rad50EPP+ strain (AID 151);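 note: 0% = growth of vehicle-treated control cultures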; details: S. cerevisiae rad50 mutant strain, active compounds read high
How it was run: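 Yeast strain carrying rad50 alteration (rad50EPP+) exposed to compounds; growth inhibition measured relative to vehicle-treated controls.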

[4] = NCI Yeast Anticancer Drug Screen. Data for the rad50 strain (AID 155);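 note: 0% = growth of vehicle-only cultures of the same strain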; details: S. cerevisiae rad50 strain growth inhibition, active compounds read high
How it was run: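 Cells are treated with compound, grown, and their growth is then scored against vehicle-only cultures of the same repair-deficient yeast strain.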

[5] = NCI Yeast Anticancer Drug Screen. Data for the mec2-1 strain (AID 157); details: S. cerevisiae mec2-1 strain, active compounds read high
How it was run: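 mec2-1 yeast strain, carrying an alteration in DNA damage repair or cell cycle control, was exposed to compounds; growth inhibition was measured relative to vehicle-treated controls.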

[6] = NCI Yeast Anticancer Drug Screen. Data for the rad14 strain (AID 159);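 note: 0% = growth of vehicle-treated control cultures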; details: S. cerevisiae rad14 strain growth inhibition, active compounds read high
How it was run: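 Readout: yeast growth inhibition, referenced to vehicle-only cultures. Strain bears a defined alteration in DNA damage repair.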

[7] = NCI Yeast Anticancer Drug Screen. Data for the sgs1 mgt1 strain (AID 161);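 note: 0% = growth of cultures given vehicle only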; details: S. cerevisiae sgs1 mgt1 strain, active compounds read high
How it was run: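 Growth of a repair-deficient yeast mutant was monitored after compound treatment and expressed as inhibition relative to vehicle-treated cultures.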

[8] = NCI Yeast Anticancer Drug Screen. Data for the CLN2oe strain (AID 163);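 note: 0% = growth of vehicle-only control cultures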; details: S. cerevisiae CLN2oe strain, active compounds read high
How it was run: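 Yeast cells carrying a defined cell-cycle control alteration were exposed to test compounds. Growth inhibition was scored against vehicle-treated control cultures.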

[9] = NCI Yeast Anticancer Drug Screen. Data for the cln2 rad14 strain (AID 165);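 note: 0% = growth equal to vehicle treated cultures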; details: S. cerevisiae cln2 rad14 strain, active compounds read high
How it was run: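 Yeast carrying cln2 and rad14 alterations (cell cycle control and DNA damage repair) were exposed to compounds. Growth inhibition was measured against vehicle-treated controls.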

[10] = NCI Yeast Anticancer Drug Screen. Data for the bub3 strain (AID 167); details: S. cerevisiae bub3 mutant strain, active compounds read high
How it was run: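 Part of a panel of yeast mutants defective in DNA damage repair or cell cycle regulation. Each strain is grown with compound, and inhibition is calculated relative to solvent-treated cultures.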

[11] = NCI Yeast Anticancer Drug Screen. Data for the wt2 strain (AID 169);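 note: 0% = growth of vehicle-treated yeast cultures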; details: S. cerevisiae wt2 strain growth inhibition, active compounds read high
How it was run: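 Yeast cells were exposed to test compounds, and growth inhibition was measured relative to vehicle-treated controls.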

[12] = NCI Yeast Anticancer Drug Screen. Data for the mlh1 strain (AID 171);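 note: 0% = growth of vehicle-treated control cultures of the same strain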; details: S. cerevisiae mlh1 strain growth inhibition, active compounds read high
How it was run: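 Yeast carrying a defined genetic alteration in DNA damage repair or cell cycle control were exposed to test compounds. Growth inhibition was measured relative to vehicle-treated controls.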

[13] = NCI Yeast Anticancer Drug Screen. Data for the sgs1 strain (AID 173);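 note: 0% = growth of vehicle-only control cultures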; details: S. cerevisiae sgs1 mutant, active compounds read high
How it was run: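 Yeast mutant strains carrying defined defects in DNA damage repair or cell cycle control were exposed to test compounds. Growth inhibition was scored against vehicle-treated controls.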

[14] = NCI Yeast Anticancer Drug Screen. Data for the mlh1 rad18 strain (AID 175); details: S. cerevisiae mlh1 rad18 strain growth inhibition, active compounds read high
How it was run: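 Growth inhibition of the yeast strain was measured after compound exposure and expressed relative to vehicle-treated controls. The strain carries defined defects in DNA damage repair.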

[15] = NCI Yeast Anticancer Drug Screen. Data for the rad18 strain (AID 177); details: S. cerevisiae rad18 mutant growth inhibition, active compounds read high
How it was run: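 Yeast carrying a defined DNA damage repair alteration were exposed to compounds. Growth inhibition was expressed relative to vehicle-treated controls.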

[16] = at 5.0 µM (retest, dose inferred, filed as 0.5)
[17] = at 50.0 µM (retest, dose inferred, filed as 5.0)

Measured: growth inhibition

CC(CC(C)(C)[N+](C)(C)C)[N+](C)(C)C (stereo not drawn)
inactive: [1]; at 1.2 µM 13% | [1]; at 3.7 µM 1% | [1]; at 11.0 µM 13% | [1]; at 33.0 µM 15% | [1]; at 100.0 µM 14% | [2]; at 1.2 µM 3% | [2]; at 3.7 µM -2% | [2]; at 11.0 µM -3% | [2]; at 33.0 µM -3% | [2]; at 100.0 µM 0% | [3]; at 1.2 µM -1% | [3]; at 3.7 µM 1% | [3]; at 11.0 µM 1% | [3]; at 33.0 µM 4% | [3]; at 100.0 µM -1% | [4]; at 1.2 µM 1% | [4]; at 3.7 µM 1% | [4]; [16] 25% | [4]; at 11.0 µM 2% | [4]; at 33.0 µM 2% | [4]; at 100.0 µM 0% | [5]; at 1.2 µM 5% | [5]; at 3.7 µM -11% | [5]; [16] 19% | [5]; at 11.0 µM -4% | [5]; at 33.0 µM 2% | [5]; at 100.0 µM -4% | [6]; at 1.2 µM 2% | [6]; at 3.7 µM 3% | [6]; at 11.0 µM 3% | [6]; at 33.0 µM 3% | [6]; at 100.0 µM 1% | [7]; [16] 1% | [8]; at 1.2 µM -11% | [8]; at 3.7 µM -1% | [8]; at 11.0 µM 1% | [8]; at 33.0 µM -6% | [8]; at 100.0 µM -7% | [9]; [16] 35% | [10]; at 1.2 µM -2% | [10]; at 3.7 µM -8% | [10]; [16] 67% | [10]; at 11.0 µM 0% | [10]; at 33.0 µM -1% | [10]; at 100.0 µM -1% | [11]; at 1.2 µM -1% | [11]; at 3.7 µM -1% | [11]; at 11.0 µM 0% | [11]; at 33.0 µM -1% | [11]; at 100.0 µM -1% | [12]; at 1.2 µM -1% | [12]; at 3.7 µM -1% | [12]; at 11.0 µM -2% | [12]; at 33.0 µM -3% | [12]; at 100.0 µM 0% | [13]; at 1.2 µM 2% | [13]; at 3.7 µM 3% | [13]; at 11.0 µM 1% | [13]; at 33.0 µM 4% | [13]; at 100.0 µM -1% | [14]; [16] 12% | [15]; at 1.2 µM 11% | [15]; at 3.7 µM 8% | [15]; at 11.0 µM 14% | [15]; at 33.0 µM 15% | [15]; at 100.0 µM 20%
active: [4]; [17] 95% | [4]; at 50.0 µM 92.8% | [5]; [17] 97% | [5]; at 50.0 µM 96% | [7]; [17] 91% | [7]; at 50.0 µM 95.8% | [9]; [17] 95% | [9]; at 50.0 µM 90.8% | [10]; [17] 99% | [10]; at 50.0 µM 95.7% | [14]; [17] 97% | [14]; at 50.0 µM 94.3%

From PubChem BioAssay (NCI)
